Reference: PubChem BioAssay
Records with an inconclusive call do not appear. Calls of active or inactive are those of the source.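 The calls were made as follows, unless noted: active = inhibition above the screen-wide mean plus 3 SD, about 51%; inactive = the rest.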

Assays:
[1] = yeast TOR pathway RPL19A-GFP modulators, primary screen, cell-based, S. cerevisiae, multiplex flow cytometry (AID 1862; in the data active = percent of DMSO control GFP below about 86%;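 also: lower values mimic rapamycin by blocking the RPL19A rise seen in DMSO cells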); conditions: S. cerevisiae RPL19A-GFP strain, flow cytometry fluorescence, 3 h; at 10 µM; stronger effect = lower value
[2] = modulators of MEP2-GFP levels in yeast, primary screen, S. cerevisiae, multiplex flow cytometry (AID 1867;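 active = GFP response, as percent of the DMSO control, above the screen-wide mean plus 3 SD, about 139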;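 also: median GFP channel fluorescence of barcode-gated MEP2-GFP cells measured by flow cytometry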); conditions: S. cerevisiae MEP2-GFP strain, 3 h, at 10 µM, stronger effect = higher value, 100% means same as DMSO wells
[3] = modulators of CIT2-GFP expression in yeast, primary screen, S. cerevisiae, GFP fusion, multiplex flow cytometry (AID 1870;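 active = percent response above a set limit, the screen-wide mean plus 3 SD, cut at about 130% in these data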;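 also: barcoded CIT2-GFP strain pooled with four other GFP strains with rapamycin as positive control; median GFP fluorescence per well over plate mean of DMSO wells so 100% = DMSO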); conditions: 3 h, at 10 µM, stronger effect = higher value
[4] = modulators of LAP4-GFP expression in yeast, primary screen, S. cerevisiae, multiplex flow cytometry (AID 1873;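 active = GFP signal, as percent of the solvent control, above the screen mean plus 3 SD, about 149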); conditions: 3 h, at 10 µM, stronger effect = higher value
[5] = modulators of AGP1-GFP expression in yeast TOR pathway, primary screen, cell-based, multiplex flow cytometry, S. cerevisiae (AID 1887;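 active = GFP signal above the screen-wide mean plus 3 SD, that is over about 124.5% of the solvent control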;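 also: AGP1-GFP fusion strain of S. cerevisiae within a five-strain barcoded multiplex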); conditions: 3 h, at 10 µM, stronger effect = higher value
[6] = inhibitors of CD8+ T cell-vesicle binding, pilot screen, LFA-1/ICAM-1 modulator project, MLPCN validation set, flow cytometry (AID 2523;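 active = response below a set limit, under 55% cells CD8-positive and vesicle-bound, and CD8 cells' 90th-percentile brightness under 279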;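 as to vesicle binding response: mean PE anti-B7-1 fluorescence of CD8+ cells relative to row control; 100% = QL9-loaded vesicles with DMSO vehicle in the same plate row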); conditions: 2C mouse CD8+ T cells, at 7 µM, stronger effect = lower value; double positive events: measured here: CD8+/vesicle+ event percentage
[7] = target: Integrin beta-1 (Homo sapiens) + Integrin alpha-4 (Homo sapiens) (UniProt P13612+P05556); assay: inhibition of HUTS-21 binding to VLA-4, pilot screen, VLA-4 allosteric modulator project, U937 cells, HUTS-21 mAb, flow cytometry, validation set (AID 2674;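 active = inhibition above 50%, about 3 SD of the validation set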;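 also: antibody binding induced by the VLA-4 ligand LDV present at three times its Kd; 0% = LDV ligand with antibody and no compound and 100% = antibody without LDV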); conditions: HUTS-21 LIBS mAb binding, at 6.7 µM, stronger effect = higher value, binding induced by LDV ligand
[8] = superoxide lowering in aged yeast cells, pilot screen, validation compound set (AID 2706;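 active = superoxide response below 65% of plate, a cut near 3 SD across the whole screen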;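 also: yeast exposed to compound for one week at 30 degrees C before staining; 100% = mean of all compound wells on the same plate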); conditions: S. cerevisiae aging, superoxide DHE fluorescence; at 10 µM; stronger effect = lower value
[9] = target: Beta-adrenergic receptor kinase 1 (Homo sapiens) (UniProt P25098); assay: GRK2 binders displacing RNA aptamer, biochemical, validation, human GRK2, bead flow cytometry (AID 488806;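 active = aptamer binding inhibition above 30%, about 3 SD of noise from non-fluorescent compounds; inactive = inhibition at or below 30%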); conditions: bead-bound GRK2, FAM-aptamer displacement, at 10 µM, stronger effect = higher value
[10] = target: Beta-2 adrenergic receptor (Homo sapiens) (UniProt P07550); assay: beta2AR agonists driving receptor internalization, pilot screen, cell-based, FAP fluorogen, flow cytometry, validation set (AID 504459;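 active = percent response above 42, roughly 3 SD of non-fluorescent test compounds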;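 also: agonist-driven loss of surface beta2AR via internalization measured by FAP dye flow cytometry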); conditions: Am2.2-beta2AR cells, FAP surface receptor flow cytometry; at 10 µM; stronger effect = higher value
[11] = target: AP-2 complex subunit beta (Homo sapiens) (UniProt P63010); assay: inhibitors of arrestin peptide binding to AP2, pilot screen, biochemical, validation set, GST-AP2 beads, flow cytometry (AID 504541;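 active = inhibition above 54%, about 3 SD of non-fluorescent compounds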;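 also: AP2 carries R879A mutation and is captured from E. coli lysate; bead-bound FITC arrestin peptide fluorescence measuring arrestin peptide binding to AP2; 0% = DMSO wells and 100% = excess unlabeled arrestin peptide control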); conditions: FITC arrestin peptide, at 10 µM, stronger effect = higher value, AP2 beta2 appendage fragment, R879A mutant
[12] = yeast V-ATPase proton transport modulators, S. cerevisiae, pHLuorin, HTS validation (AID 504600; in the data active = response above about 15%;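 also: plate controls were DMSO for no effect and reference compound for full effect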); conditions: S. cerevisiae pHLuorin cytosolic pH, at 10 µM, stronger effect = higher value
[13] = test system: anti-desmoglein-3 scFv antibody binding to human DSG3; assay: inhibitors of anti-DSG3 scFv binding to DSG3, pilot screen, biochemical, validation compound set, bead-based, flow cytometry (AID 588368;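 active = binding below the plate cutoff, the plate median minus 3 SD, with a reading above zero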;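 also: signal is the median channel fluorescence of bead-bound GFP antibody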); conditions: Protein G beads, DSG3-Fc, scFv-GFP binding, at 10 µM, stronger effect = lower value
[14] = inhibitors of fungal efflux pumps CDR1, CDR2, MDR1, pilot screen, validation compound set, multiplex, phenotypic (AID 588506;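 active = efflux inhibition above 0.42, the validation set average plus 4 SD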;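 also: Nile Red retained in cells so higher fluorescence means more efflux inhibition; 0 = negative control wells and 1 = enniatin B 25 µM full block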); conditions: S. cerevisiae pump-expressing triplex, Nile Red efflux flow cytometry; at 10 µM; stronger effect = higher value; the pumps come from Candida albicans
[15] = target: ATP-binding cassette sub-family B member 6 (Homo sapiens) (UniProt Q9NP58); assay: ABCB6 transporter inhibitors, pilot screen, K562-ABCB6 cells, flow cytometry, validation set (AID 588550); conditions: K562-ABCB6 porphyrin accumulation, 1 h, at 10 µM, stronger effect = higher value;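 also: 0% = DMSO wells and 100% = benzethonium chloride 70 µM positive control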
[16] = promoters of myeloid differentiation in arrested cells, primary screen, cell-based, GFP/MAC1 double positive, flow cytometry, validation set (AID 588685;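 active = differentiation response of at least 50%, scaled between solvent and reference control, from cells with both markers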;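 also: compound exposure lasts four days before antibody staining and flow analysis; 0% = DMSO wells and 100% = 5 µM fulvestrant positive control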); conditions: ER-HoxA9 marrow cells, stronger effect = higher value, normalized: vehicle 0, fulvestrant 100

Chain of Beta-2 adrenergic receptor (Homo sapiens) (P07550 whole entry, looked up): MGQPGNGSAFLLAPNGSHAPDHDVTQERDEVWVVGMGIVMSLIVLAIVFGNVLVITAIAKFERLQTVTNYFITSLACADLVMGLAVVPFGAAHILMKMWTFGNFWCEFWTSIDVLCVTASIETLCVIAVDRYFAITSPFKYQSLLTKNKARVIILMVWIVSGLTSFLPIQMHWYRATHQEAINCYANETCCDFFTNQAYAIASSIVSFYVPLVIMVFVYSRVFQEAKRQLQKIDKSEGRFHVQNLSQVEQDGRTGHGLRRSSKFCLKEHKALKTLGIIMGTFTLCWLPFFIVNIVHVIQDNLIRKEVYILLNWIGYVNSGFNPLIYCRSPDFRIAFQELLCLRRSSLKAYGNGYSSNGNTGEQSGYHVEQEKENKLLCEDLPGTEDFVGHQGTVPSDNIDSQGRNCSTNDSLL
Chain of ATP-binding cassette sub-family B member 6 (Homo sapiens) (Q9NP58 whole entry, looked up): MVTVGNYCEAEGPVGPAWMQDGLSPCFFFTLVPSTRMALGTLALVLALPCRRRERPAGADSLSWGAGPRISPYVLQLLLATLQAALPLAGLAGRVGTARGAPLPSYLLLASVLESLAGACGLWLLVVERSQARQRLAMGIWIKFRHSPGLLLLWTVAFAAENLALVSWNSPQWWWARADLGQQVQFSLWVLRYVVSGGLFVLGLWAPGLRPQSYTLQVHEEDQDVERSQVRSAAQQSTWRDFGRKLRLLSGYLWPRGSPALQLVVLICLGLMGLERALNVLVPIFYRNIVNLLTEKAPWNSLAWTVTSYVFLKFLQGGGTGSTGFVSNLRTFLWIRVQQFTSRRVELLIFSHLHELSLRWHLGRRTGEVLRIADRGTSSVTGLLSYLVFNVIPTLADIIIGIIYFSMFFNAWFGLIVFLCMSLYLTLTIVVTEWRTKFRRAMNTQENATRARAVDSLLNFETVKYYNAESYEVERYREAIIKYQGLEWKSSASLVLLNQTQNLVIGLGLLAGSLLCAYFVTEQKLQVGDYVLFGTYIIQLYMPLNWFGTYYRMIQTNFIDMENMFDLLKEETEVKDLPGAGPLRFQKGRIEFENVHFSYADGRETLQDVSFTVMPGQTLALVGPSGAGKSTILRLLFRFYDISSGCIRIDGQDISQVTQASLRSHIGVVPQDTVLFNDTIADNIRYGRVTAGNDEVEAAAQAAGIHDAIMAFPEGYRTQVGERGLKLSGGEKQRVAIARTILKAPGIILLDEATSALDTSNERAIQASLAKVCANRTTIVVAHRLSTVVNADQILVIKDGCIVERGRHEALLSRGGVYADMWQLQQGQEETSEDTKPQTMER
Chain of Integrin beta-1 (Homo sapiens) + Integrin alpha-4 (Homo sapiens) (P05556 whole entry, looked up): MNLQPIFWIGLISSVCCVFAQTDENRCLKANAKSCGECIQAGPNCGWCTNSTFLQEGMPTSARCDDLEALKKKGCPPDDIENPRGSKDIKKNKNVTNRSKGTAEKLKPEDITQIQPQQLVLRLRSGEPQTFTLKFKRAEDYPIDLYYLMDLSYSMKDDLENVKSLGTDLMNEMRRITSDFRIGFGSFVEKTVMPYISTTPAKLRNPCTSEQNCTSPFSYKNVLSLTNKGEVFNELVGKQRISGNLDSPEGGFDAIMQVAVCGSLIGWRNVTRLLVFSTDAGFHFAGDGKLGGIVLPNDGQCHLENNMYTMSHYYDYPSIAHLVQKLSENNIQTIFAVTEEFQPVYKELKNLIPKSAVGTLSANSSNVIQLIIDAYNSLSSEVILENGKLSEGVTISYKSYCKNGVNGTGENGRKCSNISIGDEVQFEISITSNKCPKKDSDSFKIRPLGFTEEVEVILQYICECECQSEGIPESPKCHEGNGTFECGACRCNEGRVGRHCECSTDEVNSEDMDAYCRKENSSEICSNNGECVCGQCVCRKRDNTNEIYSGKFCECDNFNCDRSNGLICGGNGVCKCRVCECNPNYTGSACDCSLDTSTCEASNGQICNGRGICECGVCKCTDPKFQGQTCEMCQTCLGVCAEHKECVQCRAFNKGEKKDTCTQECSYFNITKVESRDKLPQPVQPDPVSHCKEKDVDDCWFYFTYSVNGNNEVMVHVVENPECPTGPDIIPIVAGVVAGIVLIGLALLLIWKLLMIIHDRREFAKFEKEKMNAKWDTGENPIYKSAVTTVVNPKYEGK
Chain of Integrin beta-1 (Homo sapiens) + Integrin alpha-4 (Homo sapiens) (P13612 whole entry, looked up): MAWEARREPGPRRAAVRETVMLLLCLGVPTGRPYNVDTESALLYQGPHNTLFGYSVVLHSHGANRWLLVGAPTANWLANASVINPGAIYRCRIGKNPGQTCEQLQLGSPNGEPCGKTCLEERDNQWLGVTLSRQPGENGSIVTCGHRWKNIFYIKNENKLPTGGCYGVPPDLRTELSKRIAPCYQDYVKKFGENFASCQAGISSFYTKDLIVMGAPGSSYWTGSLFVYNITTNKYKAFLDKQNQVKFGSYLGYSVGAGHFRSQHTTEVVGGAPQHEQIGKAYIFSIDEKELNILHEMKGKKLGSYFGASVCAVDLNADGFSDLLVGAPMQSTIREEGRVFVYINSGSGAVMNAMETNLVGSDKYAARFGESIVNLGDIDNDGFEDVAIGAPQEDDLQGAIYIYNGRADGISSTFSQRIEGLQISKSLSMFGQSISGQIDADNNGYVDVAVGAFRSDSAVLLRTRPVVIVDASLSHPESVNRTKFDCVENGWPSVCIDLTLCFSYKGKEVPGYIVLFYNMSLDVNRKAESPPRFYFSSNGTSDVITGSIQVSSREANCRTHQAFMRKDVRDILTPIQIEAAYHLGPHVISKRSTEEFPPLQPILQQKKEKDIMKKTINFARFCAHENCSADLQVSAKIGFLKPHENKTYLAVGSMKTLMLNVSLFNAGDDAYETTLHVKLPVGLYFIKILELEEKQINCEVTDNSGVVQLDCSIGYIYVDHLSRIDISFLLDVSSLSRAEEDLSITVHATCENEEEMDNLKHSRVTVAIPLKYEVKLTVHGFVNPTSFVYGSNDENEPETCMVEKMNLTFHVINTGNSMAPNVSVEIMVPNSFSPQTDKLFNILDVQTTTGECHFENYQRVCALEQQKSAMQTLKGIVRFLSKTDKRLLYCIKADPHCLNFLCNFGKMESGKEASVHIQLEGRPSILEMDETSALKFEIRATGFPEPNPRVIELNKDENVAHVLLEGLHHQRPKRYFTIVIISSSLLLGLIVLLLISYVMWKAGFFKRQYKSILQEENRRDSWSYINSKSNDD
Chain of Beta-adrenergic receptor kinase 1 (Homo sapiens) (P25098 whole entry, looked up): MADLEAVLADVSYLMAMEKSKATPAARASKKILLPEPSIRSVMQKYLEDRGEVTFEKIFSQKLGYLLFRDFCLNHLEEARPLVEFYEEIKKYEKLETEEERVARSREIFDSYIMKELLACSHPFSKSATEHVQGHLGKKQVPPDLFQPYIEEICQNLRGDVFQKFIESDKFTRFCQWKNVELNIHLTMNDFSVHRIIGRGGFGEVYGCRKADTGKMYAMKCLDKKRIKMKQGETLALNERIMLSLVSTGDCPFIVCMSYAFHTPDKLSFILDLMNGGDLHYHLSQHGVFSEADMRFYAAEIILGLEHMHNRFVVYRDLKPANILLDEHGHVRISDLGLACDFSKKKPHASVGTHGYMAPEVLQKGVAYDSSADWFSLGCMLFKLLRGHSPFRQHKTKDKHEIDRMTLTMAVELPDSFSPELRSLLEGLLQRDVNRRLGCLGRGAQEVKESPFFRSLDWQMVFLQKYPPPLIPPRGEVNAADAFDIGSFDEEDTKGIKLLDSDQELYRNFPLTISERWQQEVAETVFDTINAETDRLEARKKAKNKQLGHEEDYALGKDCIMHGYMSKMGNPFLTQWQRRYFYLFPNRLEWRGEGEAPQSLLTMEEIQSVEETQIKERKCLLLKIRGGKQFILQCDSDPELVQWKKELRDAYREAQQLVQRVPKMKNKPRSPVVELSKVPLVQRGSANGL
Chain of AP-2 complex subunit beta (Homo sapiens) (P63010 whole entry, looked up, the tested form may be a part, one chain of several): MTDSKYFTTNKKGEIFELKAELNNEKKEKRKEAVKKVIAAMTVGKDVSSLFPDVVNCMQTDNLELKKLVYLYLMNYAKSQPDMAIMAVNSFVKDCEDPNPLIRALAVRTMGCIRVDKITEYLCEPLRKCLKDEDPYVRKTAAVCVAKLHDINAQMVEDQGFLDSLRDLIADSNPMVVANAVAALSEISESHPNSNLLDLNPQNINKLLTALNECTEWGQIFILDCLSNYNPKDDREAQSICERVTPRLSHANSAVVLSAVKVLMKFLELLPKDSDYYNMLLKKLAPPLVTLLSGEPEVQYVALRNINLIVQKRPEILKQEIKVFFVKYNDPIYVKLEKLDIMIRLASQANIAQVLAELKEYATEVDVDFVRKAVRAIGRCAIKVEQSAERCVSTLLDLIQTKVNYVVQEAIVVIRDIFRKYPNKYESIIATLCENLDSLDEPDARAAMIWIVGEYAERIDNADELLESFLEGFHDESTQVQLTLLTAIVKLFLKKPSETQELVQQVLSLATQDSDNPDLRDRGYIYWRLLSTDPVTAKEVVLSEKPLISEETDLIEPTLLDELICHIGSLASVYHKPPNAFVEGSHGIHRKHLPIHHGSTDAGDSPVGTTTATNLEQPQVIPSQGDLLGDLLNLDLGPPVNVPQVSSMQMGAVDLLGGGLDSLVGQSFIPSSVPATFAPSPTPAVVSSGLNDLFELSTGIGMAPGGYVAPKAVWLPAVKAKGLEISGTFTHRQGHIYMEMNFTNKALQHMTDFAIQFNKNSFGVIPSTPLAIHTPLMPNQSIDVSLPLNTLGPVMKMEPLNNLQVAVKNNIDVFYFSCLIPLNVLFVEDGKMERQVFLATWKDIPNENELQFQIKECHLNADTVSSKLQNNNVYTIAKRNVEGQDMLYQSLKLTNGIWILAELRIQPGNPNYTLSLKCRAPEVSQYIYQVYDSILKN

SMILES | percent of DMSO control GFP [1] | GFP response vs DMSO [2] | percent response of DMSO control [3] | GFP response vs DMSO [4] | GFP response, % of DMSO [5] | double positive events [6] | vesicle binding response [6] | inhibition [7] | superoxide response (% of plate) [8] | aptamer binding inhibition [9] | response [10] | inhibition [11] | response [12] | binding (% of control) [13] | efflux inhibition (fraction of control) [14] | inhibition [15] | differentiation response [16]
O=C(O)[C@H](Cc1ccccc1)NC(=O)N1CCC(Cc2ccccc2)CC1 | 104% (inactive) | 102% (inactive) | 96% (inactive) | 100% (inactive) | 99.9% (inactive) | 67% | 122% (inactive) | -0.31% (inactive) | 108% (inactive) | -6% (inactive) | 9.92% (inactive) | 4.86% (inactive) | 0.86% (inactive) | 99.5% (inactive) | -0.18 (inactive) | 6% (inactive) | -5.68% (inactive)
CC(=O)Oc1ccc(C(c2ccc(OC(C)=O)cc2)c2ccccn2)cc1 | 98.9% (inactive) | 104% (inactive) | 99.6% (inactive) | 125% (inactive) | 117% (inactive) | 63.6% | 203% (inactive) | -42% (inactive) | 105% (inactive) | 4% (inactive) | -25.8% (inactive) | -3.7% (inactive) | -1.07% (inactive) | 106% (inactive) | 0.08 (inactive) | 6% (inactive) | -7.94% (inactive)
COc1ccc(CC(=O)Nc2cccc(C(=O)Nc3ccccc3C(=O)O)c2)cc1OC | 103% (inactive) | 102% (inactive) | 96.4% (inactive) | 103% (inactive) | 108% (inactive) | 61.5% | 181% (inactive) | 6.55% (inactive) | 108% (inactive) | 6% (inactive) | -21.7% (inactive) | -0.19% (inactive) | 2.28% (inactive) | 99.7% (inactive) | 0 (inactive) | 8% (inactive) | 26.5% (inactive)
COc1cccc(-n2cc(CNCc3c(C(=O)N(C)C)nc4ccc(Cl)cn34)cn2)c1 | 103% (inactive) | 106% (inactive) | 111% (inactive) | 90.1% (inactive) | 99.9% (inactive) | 61.4% | 171% (inactive) | -4.6% (inactive) | 106% (inactive) | 5% (inactive) | -6.24% (inactive) | -5.56% (inactive) | -0.56% (inactive) | 98% (inactive) | -0.26 (inactive) | 19% (inactive) | 10% (inactive)
Cc1c(O)c(=O)ccn1C | 90.4% (inactive) | 121% (inactive) | 103% (inactive) | 76.5% (inactive) | 95.4% (inactive) | 64.3% | 412% (inactive) | 6.46% (inactive) | 99.1% (inactive) | 1% (inactive) | -11.3% (inactive) | -9.42% (inactive) | 3.11% (inactive) | 102% (inactive) | 0.27 (inactive) | 9% (inactive) | -3.28% (inactive)
CN(C)CCOC(c1ccccc1)c1ccccc1 (tested in a mixture with another compound) | 103% (inactive) | 99.3% (inactive) | 98.9% (inactive) | 91.4% (inactive) | 96.4% (inactive) | 58.3% | 138% (inactive) | 13% (inactive) | 91.9% (inactive) | 3% (inactive) | -5.43% (inactive) | -10.1% (inactive) | -1% (inactive) | 93.3% (inactive) | 0.27 (inactive) | 2% (inactive) | 5.13% (inactive)
CC(C)C(=O)Nc1cccnc1 | 103% (inactive) | 99.6% (inactive) | 99.6% (inactive) | 115% (inactive) | 106% (inactive) | 68.8% | 294% (inactive) | 21.4% (inactive) | 85.9% (inactive) | 4% (inactive) | 0.35% (inactive) | -1.65% (inactive) | 4.74% (inactive) | 99.3% (inactive) | -0.13 (inactive) | -4% (inactive) | 0% (inactive)
COc1cc2c(cc1OC)/C(=C/c1ccc(Cl)cc1)C(=O)OC2 | 87.8% (inactive) | 108% (inactive) | 95.2% (inactive) | 83.1% (inactive) | 85.7% (inactive) | 63.9% | 155% (inactive) | -7.12% (inactive) | 95.8% (inactive) | 4% (inactive) | -8.94% (inactive) | 10.1% (inactive) | -2.13% (inactive) | 104% (inactive) | 0.3 (inactive) | 1% (inactive) | -2.46% (inactive)
COc1cc2c3c(c1)C(C)CC(C)(C)N3C(=O)C2=O (stereo unspecified) | 92.4% (inactive) | 122% (inactive) | 110% (inactive) | 79.2% (inactive) | 94.7% (inactive) | 58.1% | 199% (inactive) | 15.2% (inactive) | 99% (inactive) | 89% (active) | 2.87% (inactive) | 0.2% (inactive) | 1.61% (inactive) | 105% (inactive) | 0.37 (inactive) | 12% (inactive) | 1.64% (inactive)
CC(=O)c1c(C)c(C)c2n1CCn1c(C)ccc1-2 | 105% (inactive) | 107% (inactive) | 93.1% (inactive) | 121% (inactive) | 107% (inactive) | 60.2% | 141% (inactive) | -36.9% (inactive) | 99.4% (inactive) | 0% (inactive) | -22.4% (inactive) | 6.32% (inactive) | -6.83% (inactive) | 116% (inactive) | -0.09 (inactive) | -18% (inactive) | -5.97% (inactive)
COc1cc(COc2ccc3c(C)c(Cc4ccccc4)c(=O)oc3c2)cc(OC)c1OC | 102% (inactive) | 103% (inactive) | 122% (inactive) | 94% (inactive) | 98.9% (inactive) | 55% | 38.9% (inactive) | 5.77% (inactive) | 117% (inactive) | 3% (inactive) | 5.22% (inactive) | 3.79% (inactive) | -1.95% (inactive) | 97.2% (inactive) | 0.08 (inactive) | -5% (inactive) | 3.18% (inactive)
CCCCCCCCCC(=O)OCC(O)CO (stereo unspecified) | 105% (inactive) | 105% (inactive) | 102% (inactive) | 103% (inactive) | 93.4% (inactive) | 65.4% | 163% (inactive) | -10.8% (inactive) | 116% (inactive) | 4% (inactive) | -2% (inactive) | 59.4% (active) | -4.17% (inactive) | 96.3% (inactive) | 0.18 (inactive) | 5% (inactive) | 9.04% (inactive)
CN(C)CCCN1c2ccccc2CCc2ccccc21 | 99% (inactive) | 103% (inactive) | 101% (inactive) | 90.7% (inactive) | 95.3% (inactive) | 65.8% | 1060% (inactive) | 12% (inactive) | 89.3% (inactive) | -2% (inactive) | 2.45% (inactive) | 4.55% (inactive) | -0.62% (inactive) | 99.7% (inactive) | -0.2 (inactive) | 3% (inactive) | 6.11% (inactive)
CC1=C/C(=N\N=C2\NC(=O)C(CC(=O)Nc3ccccc3F)S2)CC(C)(C)C1 (stereo unspecified) | 94.2% (inactive) | 125% (inactive) | 86% (inactive) | 83.1% (inactive) | 95.2% (inactive) | 58% | 104% (inactive) | 12.3% (inactive) | 96.1% (inactive) | 8% (inactive) | -1.66% (inactive) | -7.65% (inactive) | 1.96% (inactive) | 102% (inactive) | -0.2 (inactive) | 11% (inactive) | 4.09% (inactive)
CCOc1ccc(N2C(=O)CNC2=S)cc1 | 106% (inactive) | 106% (inactive) | 105% (inactive) | 110% (inactive) | 109% (inactive) | 66.1% | 202% (inactive) | -0.27% (inactive) | 105% (inactive) | 2% (inactive) | -17.9% (inactive) | 11.9% (inactive) | -2.61% (inactive) | 106% (inactive) | -0.09 (inactive) | -4% (inactive) | 3.88% (inactive)
COc1ccc(NC(=O)C2OC3OC(C)(C)OC3C3OC(C)(C)OC23)cc1 (stereo unspecified) | 98.9% (inactive) | 98.6% (inactive) | 98.3% (inactive) | 106% (inactive) | 119% (inactive) | 63.5% | 203% (inactive) | 13.4% (inactive) | 103% (inactive) | 5% (inactive) | -8.79% (inactive) | -12.6% (inactive) | 1.13% (inactive) | 106% (inactive) | -0.04 (inactive) | 5% (inactive) | 0.92% (inactive)
COC(=O)c1ccc(NC(=O)C23CCC(C)(C(=O)O2)C3(C)C)cc1 (stereo unspecified) | 95.2% (inactive) | 104% (inactive) | 102% (inactive) | 115% (inactive) | 106% (inactive) | 64.8% | 195% (inactive) | -2.82% (inactive) | 99.7% (inactive) | 2% (inactive) | -24.2% (inactive) | 1.74% (inactive) | -1.33% (inactive) | 110% (inactive) | -0.04 (inactive) | 6% (inactive) | -4.99% (inactive)
COc1ccc(CN2CCCC(C(=O)c3ccc(Cl)cc3)C2)cc1Cn1cccn1 (stereo unspecified) | 104% (inactive) | 105% (inactive) | 99.7% (inactive) | 95.9% (inactive) | 100% (inactive) | 61.3% | 182% (inactive) | -9.13% (inactive) | 79.4% (inactive) | -4% (inactive) | 30.8% (inactive) | -0.55% (inactive) | 1.1% (inactive) | 98.5% (inactive) | 0.05 (inactive) | 12% (inactive) | -3.11% (inactive)
